Assay: small molecules boosting NK-mediated OVCAR3 lysis – imaging, primary NK cells, calcein-AM imaging, primary screen (AID 1508625);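 also: compound given to NK cells 16 h before adding targets at 1.5 to 1 ratio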;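 as to z-score: more negative robust z means stronger NK killing of tumor cells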
Details: OVCAR3 lysis by primary NK cells, at 5 µM; z-score: measured here: robust Z-score, single-point normalisation

Row | Compound | corrected activity, negative = more killing [%] | z-score
1 | Cc1ccc2nc(NC(=O)COC(=O)c3ccc(Br)o3)sc2c1 | -3.82 | -1.44
2 | CCOC(=O)C1=C(C)Nc2sc(C(=O)c3ccc(C)cc3)c(N)c2C1c1ccc(C(=O)OC)cc1 (stereo not given) | -4.02 | -1.2
3 | Cc1cc2c(cc1C)NC(c1coc3ccc(Cl)cc3c1=O)C1=C(CC(C)(C)CC1=O)N2 (stereo not given) | -2.17 | -0.968
4 | Cc1ccc(S(=O)(=O)NCc2cc(-c3nn(C)c(=O)c4ccccc34)ccc2C)cc1 | -2.25 | -0.924
5 | O=C(CCCOc1ccccc1)N1CCN(c2ccccn2)CC1 | -1.33 | -0.738
6 | CCOC(=O)CC(NCc1ccc(Cl)c([N+](=O)[O-])c1)c1cccs1 (stereo not given) | -7.84 | -2.12
7 | O=C(c1cccc(F)c1)N1CCCN(C(=O)c2cccc(F)c2)CC1 | -4.12 | -1.69
8 | CCCCN(C)CCn1c(=S)[nH]c2cc3c(cc2c1=O)OCO3 | -6.47 | -1.71
9 | CCOC(=O)c1ccc(N=c2oc3ccccc3cc2C(=O)Nc2ccccc2)cc1 | 2.85 | 1.01
10 | COc1ccccc1CNC(=O)C(C)Oc1cccc(Cl)c1 (stereo not given) | -1.41 | -0.785
11 | Cc1c(C(=O)NCCc2ccccc2)oc2ccc(S(=O)(=O)N3CCCC3)cc12 | -4.9 | -1.22
12 | COc1ccc(-c2ccc3c(N)c(C(=O)Nc4ccc(C(C)=O)cc4)sc3n2)cc1 | -4.48 | -1.34
13 | CCc1ccc(NC(=O)c2ccccc2NC(=O)c2cccc(OC)c2)cc1 | 1.91 | 1.06
14 | CCC1=NN(C(=O)c2cccc(Cl)c2)C(O)(C(F)(F)F)C1 (stereo not given) | -2.2 | -0.839
15 | CCOc1ccc2nc(SCC(=O)Nc3ccccc3C(=O)O)sc2c1 | -4.64 | -1.75

From PubChem BioAssay AID1508625 (Wald Lab, School of Medicine, Case Western Reserve …, 2021)
